# According to the supplement of paper PMC9177965:
# Assays:
# [1] = system: HT29 RNF43 G659fs (RNF43 659mut, CRISPR-edited); test: cell viability activity relative to DMSO (negative = inhibition); higher = more viable cells (less growth inhibition); settings: 5 µM; 96 h
# Method: (§1)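 Broad Repurposing Library primary screen at a single dose of 5 uM. HT29 sg-Ctrl and HT29 RNF43 G659fs CRISPR-edited isogenic cells were seeded at 2500 cells/well in 384-well plates in duplicate and treated for 96 h. Viability was read by CellTiter-Glo and reported as % activity relative to DMSO, with MG132 as the positive control (negative = growth inhibition).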
# [2] = system: HT29 sg-Ctrl (RNF43 wildtype); test: as above; settings: 5 µM; 96 h
# Method: as §1
Structure (SMILES),cell viability activity [1] [%],cell viability activity [2] [%]
COc1cc(/C=C/c2ccc(OC)cc2OC)cc(OC)c1,-65.4,-75.7
CCC[C@H](NC(=O)/C(C#N)=C/c1cccc(Br)n1)c1ccccc1,-95.3,-92.4
Cc1ccccc1CN1C(=O)C2=C(CCN(Cc3ccccc3)C2)N2CCN=C12,-72.9,-76.7
Cc1nc(N)sc1-c1ccnc(Nc2ccc(N3CCOCC3)cc2)n1,-59.7,-59.8
Cc1c(C(=O)N2CCOc3ccc(-c4ccc(N)nc4)cc3C2)ccc(S(C)(=O)=O)c1F,-41.2,-32.1
CN(C)Cc1c(C(=O)NCCOc2ccc(C(=O)NO)cc2)oc2ccccc12,-94.9,-85.2
CNC(=O)Nc1ccc(-c2nc(N3CC4CCC(C3)O4)c3cnn(C4CCC5(CC4)OCCO5)c3n2)cc1,-50.9,-19.4
COc1ccc2[nH]c3c(-c4cccc5ccccc45)nccc3c2c1,-69.1,-60.2
CN(C)C(=O)[C@H](O)[C@H](Cc1ccccc1)NC(=O)c1cc2cc(Cl)ccc2[nH]1,-26.8,7.41
C=C1CC[C@@H]2[C@](C)(CO)[C@H](O)CC[C@@]2(C)[C@@H]1C/C=C1/C(=O)OC[C@H]1O,-27.5,-0.518
O=C1/C(=C/c2ccccc2)C(NC2CCCCC2)c2ccccc21 (stereo not given),-91.7,-74.6
Clc1ccc(COC(Cn2ccnc2)c2ccc(Cl)cc2Cl)cc1 (stereo not given),-23.9,-14.6
Nc1nc(=S)c2ncn([C@@H]3O[C@H](CO)[C@@H](O)[C@H]3O)c2[nH]1,-80.3,-76.6
CC[C@@H](C)Nc1cc(C(=O)N[C@H]2C[C@H]3CC[C@@H](C2)N3c2ccc(C(=O)C3CC3)cn2)c(C)cc1C(N)=O,-85.8,-84.4
Cn1cc(C2=C(c3cn(CCCSC(=N)N)c4ccccc34)C(=O)NC2=O)c2ccccc21,-81.3,-73.6
CC(C)C[C@H](NC(=O)[C@@H](NC(=O)c1cccc(-c2ccccc2)n1)[C@@H](C)O)B(O)O,-95.1,-95.4
CCCCc1nc2cc(/C=C/C(=O)NO)ccc2n1CCN(CC)CC,-99.3,-98.6
C[C@@H](Oc1cc(-n2cnc3ccc(CN4CCN(C)CC4)cc32)sc1C(N)=O)c1ccccc1C(F)(F)F,-89.5,-76.1

Structure (SMILES),cell viability activity [1] [%],cell viability activity [2] [%]
Cc1cnc(Nc2ccc(N3CCN(C)CC3)cc2)nc1Nc1cccc(S(=O)(=O)NC(C)(C)C)c1,-83.9,-89.4
Cc1ccc([N+](=O)[O-])cc1S(=O)(=O)N(C)/N=C/c1cnc2ccc(Br)cn12,-88.7,-94.4
CCCCCCCCCCCCCCCC[N+](C)(C)CCN(Cc1ccc(OC)cc1)c1ncccn1,-95.1,-94.5
CC(C)n1nc(-c2ccc3oc(N)nc3c2)c2c(N)ncnc21,-74.9,-52.5
CCCS(=O)(=O)Nc1ccc(F)c(C(=O)c2c[nH]c3ncc(-c4ccc(Cl)cc4)cc23)c1F,-35.4,-47.2
Clc1ccc(Cn2c(CN3CCCC3)nc3ccccc32)cc1,-32.7,11.6
CO[C@@H]1[C@H](N(C)C(=O)c2ccccc2)C[C@H]2O[C@]1(C)n1c3ccccc3c3c4c(c5c6ccccc6n2c5c31)C(=O)NC4,-53.8,-61.4
CCCS(=O)(=O)Nc1ccc(F)c(C(=O)c2c[nH]c3ncc(Cl)cc23)c1F,-46.8,-47.2
CCCCC(=O)OCC(=O)[C@]1(O)Cc2c(O)c3c(c(O)c2[C@@H](O[C@H]2C[C@H](NC(=O)C(F)(F)F)[C@H](O)[C@H](C)O2)C1)C(=O)c1c(OC)cccc1C3=O,-48.2,-25.4
O=C1NCCN1CCN1CCC(c2cn(-c3ccc(F)cc3)c3ccc(Cl)cc23)CC1,-93.7,-83.7
CC(C)(C)c1ccc(S(=O)(=O)/C=C/C#N)cc1,-80.4,-95.4
N#Cc1ccc(Cn2cncc2CN2CCN(c3cccc(Cl)c3)C(=O)C2)cc1,-45.7,-43.4
CNc1ncc2cc(-c3cc(NC(=O)NCCC(C)(C)C)c(F)cc3C)c(C)nc2n1,-69,-58.9
CC(=O)O[C@@]12CO[C@@H]1C[C@H](O)[C@@]1(C)C(=O)[C@H](O)C3=C(C)[C@@H](OC(=O)[C@H](O)[C@@H](NC(=O)OC(C)(C)C)c4ccccc4)C[C@@](O)([C@@H](OC(=O)c4ccccc4)[C@H]21)C3(C)C,-58.2,-58.6
Nc1nccc2c1ncn2C1C=C(CO)C(O)C1O (stereo not given),-38.4,-46.7
O=C(CCCCCCC(=O)Nc1ccccc1)NO,-85.7,-84.4
O=C(Nc1cc(C(F)(F)F)cc(C(F)(F)F)c1)c1cc(Cl)ccc1O,-94.4,-90.9
